This is an account of results in PubChem BioAssay.

The nature of the assay: small molecules captured by biotinylated probe aFST – biochemical, small-molecule microarray, fluorescence 635/667, stem cell growth factor project, primary screen (AID 1086).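 Note: score merges 667 nm fluorescence with signal-to-noise of each printed compound spot.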 To be noted: higher = more signal.
Regarding `CC(C)c1ccc(NN2C(C(O)C3CCCCC3)C=CC3C(=O)N(c4ccccc4)C(=O)C32)cc1` (stereo not given), the composite z-score was determined as 1.62.

Regarding `COc1ccc(C(=O)Nc2ccc(CN3C(=O)[C@]4(O[C@H](CC(=O)N(CCO)Cc5ccccc5)[C@@H]([Si](C)(C)c5ccc(OC)cc5)[C@@H]4C)c4ccccc43)cc2)cc1`, the composite z-score stood at 0.276.

Compound `CCOC(=O)C=C1C[C@@H](c2cccc([N+](=O)[O-])c2)O[C@@H](c2cccc([N+](=O)[O-])c2)O1` gave a composite z-score of 1.72.

In turn, `CC[C@@H]1C=C(C(=O)O)[C@H](c2cccc(Cl)c2)N1S(=O)(=O)c1ccc(C)cc1` had a composite z-score of 0.177.

In turn, `C=CCOC(=O)[C@H]1[C@@H]2C(=O)O[C@@H](c3ccccc3)[C@@H](c3ccccc3)N2[C@@H](c2ccc(OCCOC(=O)[C@@H]3C[C@@H]4C(=O)N[C@@H](Cc5ccccc5)C(=O)N4[C@@H]3c3ccc(O)cc3)cc2)[C@]12C(=O)Nc1ccc(I)cc12` displayed a composite z-score of 0.258.

Turning to `COC(=O)C1=CC(c2ccc(CO)cc2)=CC(C2CC2)N(Cc2cc3c(cc2Br)OCO3)C=C1C(=O)OC` (stereo not given), the composite z-score is 0.559.

Regarding `O=C1O[C@H](c2ccccc2)[C@H](c2ccccc2)N2[C@H]1[C@@H](C(=O)O)[C@]1(C(=O)Nc3ccc(C#CC4(O)CCCCCC4)cc31)[C@H]2c1ccccc1OCCO`, the composite z-score worked out at 0.39.

Compound `CCCCCCc1nc(-c2ccc(OC)nc2)c(C)c2c1[Si](C(C)C)(C(C)C)OC2` displayed a composite z-score of 0.0446.

As to `[N-]=[N+]=NCc1ccccc1[C@H]1OC(c2ccc(OCCCO)cc2)=N[C@@]1(Cc1ccccc1N=[N+]=[N-])C(=O)N1CCOCC1`, the composite z-score was 1.07.

With `C=CCOC(=O)[C@H]1[C@@H]2C(=O)O[C@@H](c3ccccc3)[C@@H](c3ccccc3)N2[C@@H](c2ccc(OCCOC(=O)[C@H]3C[C@H]4C(=O)NCC(=O)N4[C@H]3c3cccc(OCCO)c3)cc2)[C@]12C(=O)Nc1ccc(I)cc12`, the composite z-score came to 0.557.
